# From PubChem BioAssay (NCI)
# Compounds without any hit were thinned out: in the full panel of roughly 79,000, 15% have a hit. Unmarked numbers belong to inactive results. Activity calls are given as the source filed them. Cut-off read from the data, not from the text of the source: active = growth inhibition above about 70%; inactive = the rest.
# Experiments:
# [1] = NCI Yeast Anticancer Drug Screen. Data for the rad52 strain (AID 147);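 note: 0% = growth of vehicle-treated control cultures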; conditions: S. cerevisiae rad52 mutant growth inhibition, stronger effect = higher value
# In short: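 Screen used a yeast mutant impaired in DNA repair. After compound exposure, growth was measured. Values reflect inhibition compared with vehicle-treated cells.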
# [2] = NCI Yeast Anticancer Drug Screen. Data for the wt1 strain (AID 149);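 note: 0% = growth of vehicle-treated wt1 cultures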; conditions: S. cerevisiae wt1 strain (SPY 50644) growth inhibition, stronger effect = higher value
# In short: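 wt1 yeast, compound-treated; % growth inhibition vs vehicle control.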
# [3] = NCI Yeast Anticancer Drug Screen. Data for the rad50EPP+ strain (AID 151);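 note: 0% = growth of vehicle-treated control cultures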; conditions: S. cerevisiae rad50 mutant strain, stronger effect = higher value
# In short: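 Exposing the rad50EPP+ strain to each compound, growth was compared with vehicle-only cultures to give inhibition.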
# [4] = NCI Yeast Anticancer Drug Screen. Data for the mgt1 strain (AID 153); conditions: S. cerevisiae mgt1 mutant growth inhibition, stronger effect = higher value
# In short: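 Genetically defined yeast (mgt1) treated with compound; inhibition of growth expressed against vehicle-treated controls.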
# [5] = NCI Yeast Anticancer Drug Screen. Data for the rad50 strain (AID 155);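 note: 0% = growth of vehicle-only cultures of the same strain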; conditions: S. cerevisiae rad50 strain growth inhibition, stronger effect = higher value
# In short: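 Genetically altered yeast (DNA repair pathway); compound treatment; growth inhibition vs vehicle ctrl.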
# [6] = NCI Yeast Anticancer Drug Screen. Data for the mec2-1 strain (AID 157); conditions: S. cerevisiae mec2-1 strain, stronger effect = higher value
# In short: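 Readout is yeast growth inhibition, normalised to vehicle-treated controls, in the mec2-1 strain exposed to compound.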
# [7] = NCI Yeast Anticancer Drug Screen. Data for the sgs1 mgt1 strain (AID 161);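 note: 0% = growth of cultures given vehicle only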; conditions: S. cerevisiae sgs1 mgt1 strain, stronger effect = higher value
# In short: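 Compounds are added to genetically altered yeast, and growth is compared with cultures given vehicle alone to give percent inhibition.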
# [8] = NCI Yeast Anticancer Drug Screen. Data for the CLN2oe strain (AID 163);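 note: 0% = growth of vehicle-only control cultures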; conditions: S. cerevisiae CLN2oe strain, stronger effect = higher value
# In short: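 Values reflect how much compound exposure reduced yeast growth, referenced to vehicle-exposed cells. Assay organism is a strain with a defined genetic change affecting cell-cycle control.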
# [9] = NCI Yeast Anticancer Drug Screen. Data for the cln2 rad14 strain (AID 165);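 note: 0% = growth equal to vehicle treated cultures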; conditions: S. cerevisiae cln2 rad14 strain, stronger effect = higher value
# In short: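 Relative to vehicle controls, growth inhibition of compound-treated cln2 rad14 yeast was recorded.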
# [10] = NCI Yeast Anticancer Drug Screen. Data for the bub3 strain (AID 167); conditions: S. cerevisiae bub3 mutant strain, stronger effect = higher value
# In short: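 Yeast carrying a defined mutation is treated with each compound, and growth is compared with that of vehicle-exposed cells to give inhibition.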
# [11] = NCI Yeast Anticancer Drug Screen. Data for the mlh1 strain (AID 171);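 note: 0% = growth of vehicle-treated control cultures of the same strain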; conditions: S. cerevisiae mlh1 strain growth inhibition, stronger effect = higher value
# In short: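 Steps: expose the defined-mutant yeast strain to compound; expose a parallel culture to vehicle; measure growth; express compound effect as inhibition relative to the vehicle culture.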
# [12] = NCI Yeast Anticancer Drug Screen. Data for the sgs1 strain (AID 173);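 note: 0% = growth of vehicle-only control cultures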; conditions: S. cerevisiae sgs1 mutant, stronger effect = higher value
# In short: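 Treat defined-mutant yeast with compound; measure growth; calculate inhibition relative to vehicle-treated cells.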
# [13] = NCI Yeast Anticancer Drug Screen. Data for the mlh1 rad18 strain (AID 175); conditions: S. cerevisiae mlh1 rad18 strain growth inhibition, stronger effect = higher value
# In short: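 Test agents were incubated with a yeast strain of defined genotype (DNA damage repair defect). Inhibition of growth was derived by comparison with vehicle-exposed cultures.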
# [14] = NCI Yeast Anticancer Drug Screen. Data for the rad18 strain (AID 177); conditions: S. cerevisiae rad18 mutant growth inhibition, stronger effect = higher value
# In short: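 A genetically defined yeast mutant impaired in DNA damage repair was treated with test compounds, then its growth was measured against cultures receiving vehicle alone.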
# [15] = NCI Yeast Anticancer Drug Screen. Data for the wt2 strain (AID 169);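 note: 0% = growth of vehicle-treated yeast cultures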; conditions: S. cerevisiae wt2 strain growth inhibition, stronger effect = higher value
# In short: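 Values express reduction in yeast growth under compound treatment, referenced to vehicle-treated cells.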
# [16] = at 5.0 µM (retest, dose inferred, filed as 0.5)
# [17] = at 50.0 µM (retest, dose inferred, filed as 5.0)
compound,measurement,setting,value
CCN(CC)Cc1cc(Nc2c3ccccc3nc3c2[nH]c2ccccc23)cc(CN(CC)CC)c1O,growth inhibition,[1]; at 1.2 µM,32%
same,growth inhibition,[1]; at 3.7 µM,21%
same,growth inhibition,[1]; at 11.0 µM,12%
same,growth inhibition,[1]; at 33.0 µM,7%
same,growth inhibition,[1]; at 100.0 µM,18%
same,growth inhibition,[2]; at 1.2 µM,1%
same,growth inhibition,[2]; at 3.7 µM,2%
same,growth inhibition,[2]; at 11.0 µM,-1%
same,growth inhibition,[2]; at 33.0 µM,0%
same,growth inhibition,[2]; at 100.0 µM,3%
same,growth inhibition,[3]; at 1.2 µM,3%
same,growth inhibition,[3]; at 3.7 µM,1%
same,growth inhibition,[3]; at 11.0 µM,3%
same,growth inhibition,[3]; at 33.0 µM,2%
same,growth inhibition,[3]; at 100.0 µM,13%
same,growth inhibition,[4]; at 1.2 µM,-3%
same,growth inhibition,[4]; at 3.7 µM,-3%
same,growth inhibition,[4]; at 11.0 µM,-3%
same,growth inhibition,[4]; at 33.0 µM,-16%
same,growth inhibition,[4]; at 100.0 µM,1%
same,growth inhibition,[5]; at 1.2 µM,25%
same,growth inhibition,[5]; at 3.7 µM,7%
same,growth inhibition,[5]; [16],-3%
same,growth inhibition,[5]; at 11.0 µM,-4%
same,growth inhibition,[5]; at 33.0 µM,10%
same,growth inhibition,[5]; [17],10%
same,growth inhibition,[5]; at 50.0 µM,17.8%
same,growth inhibition,[5]; at 100.0 µM,23%
same,growth inhibition,[6]; at 1.2 µM,2%
same,growth inhibition,[6]; at 3.7 µM,1%
same,growth inhibition,[6]; [16],-2%
same,growth inhibition,[6]; at 11.0 µM,-1%
same,growth inhibition,[6]; at 33.0 µM,2%
same,growth inhibition,[6]; [17],15%
same,growth inhibition,[6]; at 50.0 µM,21.3%
same,growth inhibition,[6]; at 100.0 µM,5%
same,growth inhibition,[7]; [16],-5%
same,growth inhibition,[7]; [17],1%
same,growth inhibition,[7]; at 50.0 µM,-10.1%
same,growth inhibition,[8]; at 1.2 µM,-5%
same,growth inhibition,[8]; at 3.7 µM,-3%
same,growth inhibition,[8]; at 11.0 µM,1%
same,growth inhibition,[8]; at 33.0 µM,3%
same,growth inhibition,[8]; at 100.0 µM,7%
same,growth inhibition,[9]; [16],48%
same,growth inhibition,[9]; [17],61%
same,growth inhibition,[9]; at 50.0 µM,66%
same,growth inhibition,[10]; at 1.2 µM,-2%
same,growth inhibition,[10]; at 3.7 µM,-4%
same,growth inhibition,[10]; [16],16%
same,growth inhibition,[10]; at 11.0 µM,-3%
same,growth inhibition,[10]; at 33.0 µM,-3%
same,growth inhibition,[10]; [17],38%
same,growth inhibition,[10]; at 50.0 µM,-10.2%
same,growth inhibition,[10]; at 100.0 µM,0%
same,growth inhibition,[11]; at 1.2 µM,1%
same,growth inhibition,[11]; at 3.7 µM,2%
same,growth inhibition,[11]; at 11.0 µM,1%
same,growth inhibition,[11]; at 33.0 µM,1%
same,growth inhibition,[11]; at 100.0 µM,7%
same,growth inhibition,[12]; at 1.2 µM,6%
same,growth inhibition,[12]; at 3.7 µM,3%
same,growth inhibition,[12]; at 11.0 µM,-2%
same,growth inhibition,[12]; at 33.0 µM,-2%
same,growth inhibition,[12]; at 100.0 µM,0%
same,growth inhibition,[13]; [16],13%
same,growth inhibition,[13]; [17],16%
same,growth inhibition,[13]; at 50.0 µM,-11.6%
same,growth inhibition,[14]; at 1.2 µM,16%
same,growth inhibition,[14]; at 3.7 µM,9%
same,growth inhibition,[14]; at 11.0 µM,-2%
same,growth inhibition,[14]; at 33.0 µM,-11%
same,growth inhibition,[14]; at 100.0 µM,-7%
CC(C)OC(=O)c1ccc(CCc2cc(O)c(Br)cc2O)cc1,growth inhibition,[1]; at 1.2 µM,37%
same,growth inhibition,[1]; at 3.7 µM,50%
same,growth inhibition,[1]; at 11.0 µM,56%
same,growth inhibition,[1]; at 33.0 µM,53%
same,growth inhibition,[1]; at 100.0 µM,79% (active)
same,growth inhibition,[2]; at 1.2 µM,26%
same,growth inhibition,[2]; at 3.7 µM,33%
same,growth inhibition,[2]; at 11.0 µM,45%
same,growth inhibition,[2]; at 33.0 µM,27%
same,growth inhibition,[2]; at 100.0 µM,98% (active)
same,growth inhibition,[3]; at 1.2 µM,66%
same,growth inhibition,[3]; at 3.7 µM,80% (active)
same,growth inhibition,[3]; at 11.0 µM,94% (active)
same,growth inhibition,[3]; at 33.0 µM,97% (active)
same,growth inhibition,[3]; at 100.0 µM,94% (active)
same,growth inhibition,[4]; at 1.2 µM,55%
same,growth inhibition,[4]; at 3.7 µM,70% (active)
same,growth inhibition,[4]; at 11.0 µM,71% (active)
same,growth inhibition,[4]; at 33.0 µM,72% (active)
same,growth inhibition,[4]; at 100.0 µM,94% (active)
same,growth inhibition,[5]; at 1.2 µM,34%
same,growth inhibition,[5]; at 3.7 µM,49%
same,growth inhibition,[5]; [16],27%
same,growth inhibition,[5]; at 11.0 µM,66%
same,growth inhibition,[5]; at 33.0 µM,98% (active)
same,growth inhibition,[5]; [17],99% (active)
same,growth inhibition,[5]; at 50.0 µM,86.2% (active)
same,growth inhibition,[5]; at 100.0 µM,97% (active)
same,growth inhibition,[6]; at 1.2 µM,6%
same,growth inhibition,[6]; at 3.7 µM,20%
same,growth inhibition,[6]; [16],42%
same,growth inhibition,[6]; at 11.0 µM,30%
same,growth inhibition,[6]; at 33.0 µM,32%
same,growth inhibition,[6]; [17],99% (active)
same,growth inhibition,[6]; at 50.0 µM,91.2% (active)
same,growth inhibition,[6]; at 100.0 µM,87% (active)
same,growth inhibition,[7]; [16],31%
same,growth inhibition,[7]; [17],98% (active)
same,growth inhibition,[7]; at 50.0 µM,88.5% (active)
same,growth inhibition,[8]; at 1.2 µM,-5%
same,growth inhibition,[8]; at 3.7 µM,19%
same,growth inhibition,[8]; at 11.0 µM,53%
same,growth inhibition,[8]; at 33.0 µM,92% (active)
same,growth inhibition,[8]; at 100.0 µM,95% (active)
same,growth inhibition,[9]; [16],1%
same,growth inhibition,[9]; [17],96% (active)
same,growth inhibition,[9]; at 50.0 µM,91.8% (active)
same,growth inhibition,[10]; at 1.2 µM,22%
same,growth inhibition,[10]; at 3.7 µM,22%
same,growth inhibition,[10]; [16],4%
same,growth inhibition,[10]; at 11.0 µM,52%
same,growth inhibition,[10]; at 33.0 µM,98% (active)
same,growth inhibition,[10]; [17],91% (active)
same,growth inhibition,[10]; at 50.0 µM,88.9% (active)
same,growth inhibition,[10]; at 100.0 µM,92% (active)
same,growth inhibition,[15]; at 1.2 µM,18%
same,growth inhibition,[15]; at 3.7 µM,39%
same,growth inhibition,[15]; at 11.0 µM,95% (active)
same,growth inhibition,[15]; at 33.0 µM,98% (active)
same,growth inhibition,[15]; at 100.0 µM,95% (active)
same,growth inhibition,[11]; at 1.2 µM,55%
same,growth inhibition,[11]; at 3.7 µM,70% (active)
same,growth inhibition,[11]; at 11.0 µM,71% (active)
same,growth inhibition,[11]; at 33.0 µM,72% (active)
same,growth inhibition,[11]; at 100.0 µM,94% (active)
same,growth inhibition,[12]; at 1.2 µM,47%
same,growth inhibition,[12]; at 3.7 µM,60%
same,growth inhibition,[12]; at 11.0 µM,58%
same,growth inhibition,[12]; at 33.0 µM,61%
same,growth inhibition,[12]; at 100.0 µM,95% (active)
same,growth inhibition,[13]; [16],45%
same,growth inhibition,[13]; [17],99% (active)
same,growth inhibition,[13]; at 50.0 µM,85.2% (active)
same,growth inhibition,[14]; at 1.2 µM,20%
same,growth inhibition,[14]; at 3.7 µM,24%
same,growth inhibition,[14]; at 11.0 µM,59%
same,growth inhibition,[14]; at 33.0 µM,96% (active)
same,growth inhibition,[14]; at 100.0 µM,93% (active)
